Measurements published in PubChem BioAssay (NCATS).
Inconclusive results are not listed. Entries that show only a call come without a potency. Calls of active or inactive are those of the source. The call rests on the fitted dose curve.

What follows are molecules tested against Nucleoprotein (Lymphocytic choriomeningitis virus (strain Armstrong)) (UniProt P09992) (assay: qHTS for Inhibitors of the Functional Ribonucleoprotein Complex (vRNP) of Lymphocytic Choriomeningitis Arenaviruses (LCMV): LCMV Primary Screen - GLuc reporter signal (AID 1347086; further: nearly all actives have a fitted effect of over 70% in size)). Settings: LCMV minigenome vRNP cell assay, Gaussia luciferase reporter; series mostly up to 57.5 µM.
Nucleoprotein (Lymphocytic choriomeningitis virus (strain Armstrong)), sequence (P09992 whole entry, looked up): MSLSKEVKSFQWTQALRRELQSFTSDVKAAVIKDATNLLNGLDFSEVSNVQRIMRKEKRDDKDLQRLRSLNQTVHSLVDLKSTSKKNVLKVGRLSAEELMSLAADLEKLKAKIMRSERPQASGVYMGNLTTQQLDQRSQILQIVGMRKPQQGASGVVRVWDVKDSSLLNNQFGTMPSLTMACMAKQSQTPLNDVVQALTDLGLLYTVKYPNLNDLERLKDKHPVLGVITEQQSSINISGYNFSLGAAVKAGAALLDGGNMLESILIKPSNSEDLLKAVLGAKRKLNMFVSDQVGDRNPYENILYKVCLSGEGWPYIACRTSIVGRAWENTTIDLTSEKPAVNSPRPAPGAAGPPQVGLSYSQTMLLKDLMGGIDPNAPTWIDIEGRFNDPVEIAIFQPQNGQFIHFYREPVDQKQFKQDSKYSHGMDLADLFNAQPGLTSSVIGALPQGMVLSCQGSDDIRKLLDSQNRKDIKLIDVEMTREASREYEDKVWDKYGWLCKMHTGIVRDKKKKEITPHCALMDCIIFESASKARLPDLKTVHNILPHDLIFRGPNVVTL
Potency means the concentration at half of the fitted maximal effect.

Row | SMILES | activity change, negative = inhibition | Potency
1 | NC[C@H]1O[C@H](O[C@H]2[C@H](O[C@@H]3O[C@H](CO)[C@@H](O)[C@H]3O)C(O)[C@H](N)C[C@@H]2N)[C@H](N)[C@@H](O)[C@@H]1O (some centres not stated) | 40.8% [at 11.5 µM] (inactive) | –
2 | CC(=O)Nc1ccc(S(=O)(=O)Nc2cc(C)on2)cc1 | – | inactive
3 | O=S(=O)(O)c1ccc2nc(-c3ccccc3)[nH]c2c1 | – | inactive
4 | CCc1oc2ccccc2c1C(=O)c1cc(I)c(O)c(I)c1 | – | inactive
5 | CN1CCN(C(=O)C2CCCCC2)CC1 | – | inactive
6 | COC(=O)C1=C(C)NC(C)=C(C(=O)OCCc2ccc(N3CCN(C(c4ccccc4)c4ccccc4)CC3)cc2)C1c1cccc([N+](=O)[O-])c1 (configuration not stated) | – | inactive
7 | C#CCC(Cc1cnc2nc(N)nc(N)c2n1)c1ccc(C(=O)N[C@@H](CCC(=O)O)C(=O)O)cc1 (some centres not stated) | – | 306 nM (active)
8 | CCO[C@H](Cc1ccc(OCCc2ccc(OS(C)(=O)=O)cc2)cc1)C(=O)O | – | inactive
9 | Nc1ccc(O)cc1 | – | inactive
10 | CC(=O)NC(=O)c1ccccc1O | – | inactive
11 | C/C=C1\[C@H]2C=C(C)C[C@]1(N)c1ccc(=O)[nH]c1C2 | – | inactive
12 | NC(N)=NS(=O)(=O)c1ccc(N)cc1 | – | inactive
13 | CS(=O)(=O)c1ccc([C@@H](O)[C@@H](CF)NC(=O)C(Cl)Cl)cc1 | – | inactive
14 | NS(=O)(=O)c1cc2c(cc1C(F)(F)F)NC(Cc1ccccc1)NS2(=O)=O (configuration not stated) | – | inactive
15 | O=C(O)CCCC[P+](c1ccccc1)(c1ccccc1)c1ccccc1 | – | inactive
16 | O=[N+]([O-])c1ccc(/C=N\O)o1 | – | inactive
17 | NC(=O)c1cc[n+](CC2=C(C(=O)[O-])N3C(=O)[C@@H](NC(=O)Cc4cccs4)[C@H]3SC2)cc1 | – | inactive
